Measurements taken from PubChem BioAssay.

Test: NFkB reporter suppression in cystic fibrosis bronchial cells – cell-based, uHTS hits, panel, cytotoxicity readout, dose response (AID 624344)
Settings: CF bronchial epithelial cells, PAF-induced NFkB reporter inhibition, with PAF, run 1; at 79 µM (top of the series) unless noted
`CCSc1nsc(NC(=O)Nc2cccc(OC)c2)n1` gave an inhibition of 102%. `O=C(Oc1cc2oc(=O)cc(-c3ccccc3)c2cc1Cl)C1CCCCC1` showed an inhibition of 113%. Work on `NC(c1csc(NC(=O)Nc2cccc(Cl)c2)n1)c1ccccc1Cl` (configuration not stated) yielded an inhibition of 96.3%. Work on `CC1(O)CC(c2ccc(Cl)cc2)=NN1C(=O)c1ccc(Cl)cc1` (configuration not stated) yielded an inhibition of 109%. Work on `O=C(COc1ccc(Cl)cc1)Nc1ncc([N+](=O)[O-])s1` yielded an inhibition of 115%. Work on `Fc1ccc(Nc2ccnc(Nc3ccc(F)cc3)n2)cc1` yielded an inhibition of 113%. Compound `COc1ccc(-c2oc3ccc(-c4ccc5c(c4)OCO5)cc3c2C#CC2(O)CCCCC2)cc1` has an inhibition of 101%. In the case of `O=[N+]([O-])c1ccc(O)c(C2CCCCC2)c1`, the inhibition is reported as 117%. Work on `CCN(CC)CCN(C(=O)CCS(=O)(=O)c1ccccc1)c1nc2c(C)cc(C)cc2s1` yielded an inhibition of 106%. For `CCOC(=O)C1(C(=O)OCC)COC(=O)C1CN1Cc2cc3ccccc3nc2C1` (configuration not stated), the inhibition was 65.1%. Work on `O=C(Nc1cccc(Cl)c1)Nc1csc([N+](=O)[O-])c1` yielded an inhibition of 114%. `Cc1ccnc(NC(=O)CCCOc2cc(=O)n(C)c3ccccc23)c1` gave an inhibition of 105%. With `Cn1c(Sc2ccc(Cl)cc2)c(C=O)c2ccccc21` the inhibition was 119%. `c1csc(CNc2ncnc3ccc(-c4ccoc4)cc23)c1` showed an inhibition of 105%. Compound `COc1ccc(OC)c(-c2nnc3n2N=C(c2ccc(OC)c(OC4CCCC4)c2)CS3)c1` has an inhibition of 103%. In the case of `CC(=O)Nc1ccc(-c2ccnc3c2CC(C(=O)NCc2ccccc2)O3)cc1` (configuration not stated), the inhibition is reported as -53.5%. With `COc1ccc2ncn(-c3ccccc3)c2c1` the inhibition was 104%. Compound `C=C1C(=O)O[C@@H]2[C@H]3O[C@]3(C)CC/C=C(\C)CC[C@@H]12` has an inhibition of 101%. Compound `O=C(Nc1nnc(C(F)(F)F)s1)c1ccc(Br)s1` has an inhibition of 114%. `O=C(Nc1ccccc1)c1cc2ccccc2c(=O)s1` gave an inhibition of 50.8%. `C=CCn1cnc2c(c1=O)c1nc3ccccc3nc1n2/N=C/c1cc(OC)c(OC)c(OC)c1` showed an inhibition of 109%. Compound `Cc1c(-c2ccccc2)oc2c(C(=O)N3CCN(c4ccc([N+](=O)[O-])cc4)CC3)cccc2c1=O` has an inhibition of 105%.

Test: as above
Settings: CF bronchial epithelial cells, PAF-induced NFkB reporter inhibition, with PAF, run 2; at 79 µM (top of the series) unless noted
Compound `Nc1ncc([N+](=O)[O-])c(N2CCCCCC2)n1` has an inhibition of 104%. Work on `CCOc1cc2c(cc1O)C(=NOC)CC1C2CCC2(C)C(O)CCC12` (configuration not stated) yielded an inhibition of 94.3%. Compound `CCC(CO)Oc1cc(NCc2ccc(Cl)cc2Cl)c2ncn(C(C)C)c2c1` (configuration not stated) has an inhibition of 109%. Work on `C=CC[C@]12CC=CC(=O)[C@@]1(O)O[C@H](c1ccc(OC)c(OC)c1)[C@H]2C` yielded an inhibition of 87.5%. `COc1ccc(-n2nnnc2S(=O)(=O)Cc2ccc(C(=O)O)cc2)cc1` gave an inhibition of 102%. In the case of `C=C1C(=O)O[C@@H]2[C@H]1CC[C@H](C)[C@]1(O)CCC(=O)[C@@]21C`, the inhibition is reported as 108%. Compound `COc1ccc(N(CCCN2C(=O)c3cccc4cccc(c34)C2=O)C(=O)c2ccncc2)cc1` has an inhibition of 45.8%. For `CC1CCN(Cc2c(C(=O)N/N=C/c3ccc(C(C)(C)C)cc3)nnn2-c2nonc2N)CC1`, the inhibition was 108%. With `CCOc1ccc(C(C(=O)NCC2CCCO2)N(Cc2cccs2)C(=O)c2snc(C(N)=O)c2N)cc1` (configuration not stated) the inhibition was 92.5%. For `CC(C)(C)C(=O)/C(=C/c1ccncc1)n1cncn1`, the inhibition was 102%. Compound `Cc1ccc(-c2cc(C(=O)N(C)Cc3cnn(C)c3C)c3cc(Br)ccc3n2)cc1` has an inhibition of 102%. Work on `Nc1ncnc(N2CCc3ccccc32)c1[N+](=O)[O-]` yielded an inhibition of 103%. For `COc1cc(CN(C)c2ccc(S(=O)(=O)N3CCCC3)cn2)ccc1OC(F)F`, the inhibition was 98.6%. Work on `Cc1nc2sc(C(N)=O)c(N)c2c2c1CCCC2` yielded an inhibition of 104%. `CN(Cc1ccccc1)c1ncnc(N)c1[N+](=O)[O-]` gave an inhibition of 102%. Work on `CC(=O)c1c(O)cc(O)c(C(C)=O)c1O` yielded an inhibition of 101%. Work on `CCC(=O)c1ccc(O)c(CC=C(C)C)c1` yielded an inhibition of 97.8%. In the case of `O=C(Nc1cccc(-c2cnc3ccccc3n2)c1)c1cccc(NC(=O)c2ccco2)c1`, the inhibition is reported as 96.6%. Compound `CCSc1nsc(NC(=O)Nc2cccc(OC)c2)n1` has an inhibition of 113%. Work on `O=C(Oc1cc2oc(=O)cc(-c3ccccc3)c2cc1Cl)C1CCCCC1` yielded an inhibition of 105%. Work on `NC(c1csc(NC(=O)Nc2cccc(Cl)c2)n1)c1ccccc1Cl` (configuration not stated) yielded an inhibition of 101%. For `CC1(O)CC(c2ccc(Cl)cc2)=NN1C(=O)c1ccc(Cl)cc1` (configuration not stated), the inhibition was 78.5%. In the case of `O=C(COc1ccc(Cl)cc1)Nc1ncc([N+](=O)[O-])s1`, the inhibition is reported as 83.3%. Work on `Fc1ccc(Nc2ccnc(Nc3ccc(F)cc3)n2)cc1` yielded an inhibition of 101%. Compound `COc1ccc(-c2oc3ccc(-c4ccc5c(c4)OCO5)cc3c2C#CC2(O)CCCCC2)cc1` has an inhibition of 91.6%. Compound `O=[N+]([O-])c1ccc(O)c(C2CCCCC2)c1` has an inhibition of 103%. In the case of `CCN(CC)CCN(C(=O)CCS(=O)(=O)c1ccccc1)c1nc2c(C)cc(C)cc2s1`, the inhibition is reported as 115%. In the case of `CCOC(=O)C1(C(=O)OCC)COC(=O)C1CN1Cc2cc3ccccc3nc2C1` (configuration not stated), the inhibition is reported as 65.6%. `O=C(Nc1cccc(Cl)c1)Nc1csc([N+](=O)[O-])c1` showed an inhibition of 97.5%. `Cc1ccnc(NC(=O)CCCOc2cc(=O)n(C)c3ccccc23)c1` gave an inhibition of 112%. `Cn1c(Sc2ccc(Cl)cc2)c(C=O)c2ccccc21` gave an inhibition of 107%. `c1csc(CNc2ncnc3ccc(-c4ccoc4)cc23)c1` showed an inhibition of 116%. Compound `COc1ccc(OC)c(-c2nnc3n2N=C(c2ccc(OC)c(OC4CCCC4)c2)CS3)c1` has an inhibition of 110%. `CC(=O)Nc1ccc(-c2ccnc3c2CC(C(=O)NCc2ccccc2)O3)cc1` (configuration not stated) showed an inhibition of -72.7%. `COc1ccc2ncn(-c3ccccc3)c2c1` showed an inhibition of 101%. For `C=C1C(=O)O[C@@H]2[C@H]3O[C@]3(C)CC/C=C(\C)CC[C@@H]12`, the inhibition was 99.4%. `O=C(Nc1nnc(C(F)(F)F)s1)c1ccc(Br)s1` showed an inhibition of 74.5%. In the case of `O=C(Nc1ccccc1)c1cc2ccccc2c(=O)s1`, the inhibition is reported as 85.2%. For `C=CCn1cnc2c(c1=O)c1nc3ccccc3nc1n2/N=C/c1cc(OC)c(OC)c(OC)c1`, the inhibition was 102%. `Cc1c(-c2ccccc2)oc2c(C(=O)N3CCN(c4ccc([N+](=O)[O-])cc4)CC3)cccc2c1=O` showed an inhibition of 93.8%.
